# Screens: PubChem, National Center for Advancing Translational Sciences (NCATS)
# Compounds with a hit are over-represented: about 7.5% of the library has one in this group of screens.
# SMN2 splice up = SMN2 splice variant enhancement; 2.8% of 210,000 active; Potency, µM (titrated, usually from 46.1 µM), without a hit: at the highest dose activity change, positive = activation, hits mostly activators; HEK293 SMN2-luciferase splicing reporter, luminescence, 30-36 h; further: % of control where 0% means no effect; nearly all actives have a fitted effect of over 55% in size
#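 HEK293 cells carry an SMN2 minigene-luciferase reporter in which exon 7 inclusion puts luciferase in frame. Cells were seeded at 2000 cells/well, attached for 10-12 hours, then exposed to compounds for 30-36 hours at 37C before ONE-Glo luminescence.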
# ELG1 genotox = inducers of genotoxicity in HEK293T ELG1-luciferase cells; AID 504466; HEK293T ELG1-luciferase reporter, luminescence, 16 h; Potency, µM (doses to about 46 µM), for the others: at the top dose activity change, positive = activation, actives largely listed as activators; 1.3% of 330,000 active; further: % of control where 0% means no effect; nearly all actives have a fitted effect of over 60% in size
#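 16 hr compound incubation (37 °C, 5% CO2) of HEK293T cells carrying luciferase-tagged ELG1; luciferase then measured by ONE-Glo luminescence after 30 min at RT.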
# Rab9 promoter act = activates the Rab9 promoter; 2.8% of 320,000 active; Huh7 Rab9 promoter-luciferase reporter, luminescence, 24 h; AID 485297; Potency, µM (doses to about 9.22 µM), inactives show top-dose activation, negative = inhibition, most hits filed as activators; further: % of control where 0% means no effect; nearly all actives have a fitted effect of over 60% in size
#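 Huh7 reporter line, Rab9 promoter upstream of luciferase. Compound exposure 24 h at 37 °C in reduced-serum medium with 10% FBS. Read-out: luminescence.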
# NPC1 prom act = activates the NPC1 promoter | Huh7 NPC1 promoter luciferase reporter, 24 h | Potency, µM (highest dose often 9.22 µM), for the others: at the highest dose activation, hits mostly activators | 2.4% of 320,000 active | AID 485313; further: % of control where 0% means no effect; nearly all actives have a fitted effect of over 60% in size
#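 Compounds in DMSO were transferred onto Huh7 NPC1-luciferase reporter cells pre-incubated 2 h; after 24 h at 37 °C, Amplite reagent was dispensed and luminescence recorded 10 min later.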
# FLuc modulator = counter-screen for miR-21 project: firefly luciferase inhibitors or activators. P08659. purified FLuc, Km substrates, luminescence inhibition. Potency, µM (doses to about 57.5 µM), without a hit: at the top dose activity change, negative = inhibition, usual class: inhibitors. 6.9% of 360,000 active;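 further: plate controls were vehicle for no effect and reference inhibitor for full effect; nearly all actives have a fitted effect of over 55% in size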
# Target sequence (P08659 whole entry, looked up): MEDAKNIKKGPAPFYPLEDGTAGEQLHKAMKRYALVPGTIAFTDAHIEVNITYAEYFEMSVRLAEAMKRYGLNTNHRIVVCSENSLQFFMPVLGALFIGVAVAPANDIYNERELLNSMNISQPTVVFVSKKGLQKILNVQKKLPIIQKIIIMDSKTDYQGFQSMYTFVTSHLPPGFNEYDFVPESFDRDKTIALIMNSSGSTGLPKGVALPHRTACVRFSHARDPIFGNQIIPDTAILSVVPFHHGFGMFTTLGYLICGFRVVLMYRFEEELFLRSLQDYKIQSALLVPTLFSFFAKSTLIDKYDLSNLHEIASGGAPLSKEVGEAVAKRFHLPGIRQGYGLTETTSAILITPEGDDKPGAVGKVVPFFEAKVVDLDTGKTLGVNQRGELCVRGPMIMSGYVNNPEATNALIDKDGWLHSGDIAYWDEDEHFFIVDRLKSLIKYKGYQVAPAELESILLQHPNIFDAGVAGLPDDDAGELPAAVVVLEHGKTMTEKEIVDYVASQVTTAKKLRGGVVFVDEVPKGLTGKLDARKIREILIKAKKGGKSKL
#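 Purified P. pyralis luciferase (10nM final) with 10uM D-luciferin and 10uM ATP (Km levels) in 50mM Tris acetate pH 7.5, 10mM Mg acetate, 0.01% Tween-20, 0.05% BSA; qHTS 6-point titration, ~60 µM downward; luminescence read.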
# * = called active by the depositor; ? = inconclusive; . = not tested or not shown; [ ] = dose if it differs, or a comment. The call rests on the fitted dose curve; in most records, active means well fitted curve in the direction sought with a large enough effect; inconclusive means small, poorly fitted or top-dose-only effect, or another doubt; inactive means no such curve, though single readings can be large; an effect the other way counts as inactive or inconclusive. Potency means the concentration at half of the fitted maximal effect.
SMILES,SMN2 splice up,ELG1 genotox,Rab9 promoter act,NPC1 prom act,FLuc modulator
O=c1c2ccccc2nnn1CSc1nc2ccccc2[nH]1,25µM*,?,2.8µM*,3.5µM*,15µM*
COc1ccc(C(=O)c2ccc(Cl)cc2)cc1,-9%,21µM*,27%,15%,?
O=C(Nc1ccc(F)cc1F)c1cc(-c2ccco2)on1,-17%,?,7%,-8%,4.3µM*
Cc1nn2c3ccccc3nc2c2ccccc12,18%,4%,-5%,1%,?
CCN(CC)CCNC(=O)c1ccc(Cn2c(SCc3ccccc3)nc3cccnc32)cc1,.,.,.,.,13µM*
COc1nc(-c2ccccc2)ccc1-c1noc(-c2ccccc2F)n1,29%,?,?,?,5.4µM*
CC(=O)Nc1cc(C(=O)OCC(=O)c2ccccc2)ccc1C,10µM*,15µM*,4.5µM*,3.2µM*,19µM*
Cc1cccc(Nc2nnc(SCC(=O)Nc3cccc(S(=O)(=O)N4CCCCC4)c3)s2)c1,0%[1.84 µM],13%,4%,14%,2.7µM*
CSc1ccccc1-c1nnc(-c2ccc(Cl)cc2Cl)o1,?,?,3.2µM*,?,2.1µM*
Cc1ccc2oc(-c3cccc(NC(=S)NC(=O)c4cccs4)c3)nc2c1,1%[1.84 µM],?,22%,24%,11µM*
CCOC(=O)C(=O)Nc1nnc(CCc2ccccc2)s1,-2%,0%,3%,0%,0%
Brc1cc2c(cc1-c1nc3ccccc3s1)OCO2,.,12%,27%,24%,12µM*
CC(C)OC(=O)[C@@H]1CC[C@H](C)[C@@H](CCC[C@@H]2C[C@@H](O)C[C@H](CC#N)O2)O1,8%,.,.,.,.
Cc1ccc(C(=O)Nc2ccc(Cl)cc2C(F)(F)F)c(Cl)c1,?,27%,?,26%,11µM*
O=C(CSc1nc2nn(-c3ccccc3)c(=O)c-2c2n1CCCCC2)c1ccc(OC(F)F)cc1,.,-5%,.,.,.
CCN(c1ccccc1)S(=O)(=O)c1nnc(NC(=O)c2ccccc2)s1,.,.,.,.,2.4µM*
COc1cc(/C=N\NC(=O)c2ccc(-c3ccccc3)cc2)cc(OC)c1OC(C)=O,.,-2%,12%,-3%,?
CN(CCO)Cc1ncccc1O,-3%[9.22 µM],.,.,.,.
Fc1ccc(N2CCN(c3cnc4ccccc4n3)CC2)cc1,.,?,3.5µM*,2.8µM*,11µM*
CCCCNC(=S)Nc1ccc(SC(F)F)cc1,10%,-1%,19%,10%,17µM*
CCCCCOc1ccc(Cn2ccnc2)cc1[N+](=O)[O-],-44%,?,11%,10%,?
COc1ccc2c(c1)c(=O)oc1c(C)c(OC(C)C(=O)N[C@@H](Cc3c[nH]c4ccc(O)cc34)C(=O)O)ccc12 (some centres not stated),.,-2%,-3%,9%,12µM*
Cc1c(Cl)cccc1Nc1nc(N)nc(CSCCO)n1,1%,-2%,-2%,2%,2%
O=C(Nc1ccc2c(c1)OCCO2)c1cnn(-c2ccccc2)n1,.,?,2.8µM*,?,4.8µM*
CC(C)c1ccc(C2Sc3ccccc3NC3=C2C(=O)c2ccccc23)cc1 (configuration not stated),-27%,.,.,.,6µM*
SMILES,SMN2 splice up,ELG1 genotox,Rab9 promoter act,NPC1 prom act,FLuc modulator
O=c1[nH]c(=O)n(C2CC(O)C(CO)O2)cc1F (configuration not stated),-39%,.,.,.,.
COc1ccc2cc(C(N)=O)/c(=N\NC(=O)c3ccccc3)oc2c1,.,?,0.71µM*,0.89µM*,11µM*
Cc1cccc2c(N=Nc3ccccc3)c(O)[nH]c12,.,5.2µM*,2µM*,1.4µM*,1.5µM*
Cc1cccc(C(=O)Nc2cccc(C(=O)N/N=C/c3ccccn3)c2)c1,.,0%,-5%,0%,19µM*
COc1ccc2nc(Nc3sc4c(c3C(N)=O)CCCC4)sc2c1,29%,17%,3%,8%,11µM*
COc1cccc(-n2c(C)cc(/C=C3/C(=N)N4C(=NC3=O)SN=C4S(C)(=O)=O)c2C)c1,20%,5%,1%,1%,5.4µM*
COc1ccccc1NC(=O)CSCc1cc(=O)c2c(C)cc(C)cc2[nH]1,.,.,.,.,5%
O=C(Nc1ccc2c(c1)OCO2)O[C@@H]1C[C@H]2CCC(=O)N3CC[C@@H](C1)[C@@H]23,.,-4%,8%,3%,-2%
COc1ccccc1C(O)Cc1nc2ccccc2n1C (configuration not stated),2%,?,?,29%,?
Cc1c(O)ccc(/C(Cc2ccc3ccccc3n2)=N\N)c1O,.,10%,17%,19%,15µM*
Cc1ccc(C)c(NC(=S)c2nc3ccccc3s2)c1,?,4%,?,?,?
Cc1cc(C(=O)Nc2sc3c(c2C#N)CCC3)no1,?,6.5µM*,29%,-3%,5.4µM*
O=C(COc1ccc(Cc2ccccc2)cc1)c1ccc(F)cc1,3%,9%,24%,27%,8.5µM*
O=C(c1[nH]c2ccccc2c1Sc1ccc(Cl)cc1)N1CCCCC1,.,.,.,.,-6%
N#Cc1ccccc1OCC(=O)Nc1ccc2c(c1)OCCO2,.,?,1.4µM*,?,9.5µM*
CC(=O)N1CCC(N(Cc2ccc(C)o2)C(=O)Nc2cccc(C(F)(F)F)c2)CC1,.,.,.,.,-2%
CCOC(=O)CSc1nc(-c2ccncc2)ccc1C#N,1.1µM*,?,0.4µM*,1.3µM*,?
COC(=O)c1cc2c(s1)c1cnn(Cc3ccccc3F)c(=O)c1n2C,.,.,2%,1%,7%
COc1cc(/C=C/C(=O)NCc2ccccn2)cc(OC)c1OC,-16%,16%,1%,-6%,-1%
COc1ccc(OC)c(/C=C2\Oc3cc(OCC(=O)N4CCC(C(=O)O)CC4)ccc3C2=O)c1,.,0%,-17%,-4%,-19%
Cc1ccc(/C=N/Nc2ccc(C(=O)O)cc2)o1,10µM*,?,0.4µM*,0.71µM*,6.7µM*
COC(=O)CSc1nnc2n(-c3ccccc3)c(=O)c3c4c(sc3n12)COC(C(C)C)C4 (configuration not stated),1%,.,.,.,-5%
CCN(CC)c1ccc(C=Nc2cc(C)cc(C)c2)c(O)c1,-6%,1%,8%,1%,?
Oc1ccc(/C=N\Nc2nncc(-c3ccccc3)n2)cc1,.,?,-8%,-6%,?
CN(C)c1ccc(/C=C2\C(=O)Nc3ccccc32)cc1,3.2µM*,.,3.7µM*,1.5µM*,.
Cc1sc(NC(=O)C2=COCCO2)nc1-c1ccc(Br)cc1,.,-1%,-5%,1%,-17%
Cc1nc2nc(CNC(=O)OC(C)(C)C)nn2c(C)c1CCC(=O)Nc1ccc2c(c1)OCO2,.,4%,0%,-6%,?
COc1ccc(C(=O)Nc2c(N)nc(SCC(=O)Nc3ccc(NC(C)=O)cc3)[nH]c2=O)cc1,.,7%,14%,1%,-8%
